A selection: hits, their analogues and other compounds. The true share with any hit is near 19%.
HT1080 IDH1KD tx: qHTS for induction of synthetic lethality in tumor cells producing 2HG: qHTS for the HT-1080-IDH1KD cell line | HT-1080 IDH1 knockdown viability, ATP luminescence, 48 h | Potency, µM (doses to about 46.1 µM), hits mostly cytotoxic | hit rate 2% among 360,000 | AID 686971, 2013
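Knockdown cells (IDH1KD HT-1080) received compounds 2 h after plating at 750 cells/well and were kept 48 h at 37 °C in 5% FBS RPMI. A CellTiter-Glo luminescence read gave % activity for curve fitting.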
HT1080NT lethal: qHTS for induction of synthetic lethality in tumor cells producing 2HG: qHTS for the HT-1080-NT fibrosarcoma cell line | HT-1080-NT fibrosarcoma viability, CellTiter-Glo ATP luminescence, 48 h | Potency, µM (top dose mostly 46.1 µM), most hits filed as cytotoxic | hit rate 1.6% among 360,000;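 note: NT is the 2HG producing partner of a matched IDH1 knockdown line; nearly all actives have a fitted effect of over 55% in size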
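HT-1080-NT; 750 cells/well; 5% FBS RPMI; 48 h compound, 37 degrees C; CellTiter-Glo luminescence; curve fitting and curve-class assignment.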
IL-1B inflam inh: qHTS for Inhibitors of Inflammasome Signaling: IL-1-beta AlphaLISA Primary Screen | activity change, % at 57.5 µM | hit rate 4.7% among 360,000 | THP-1 LPS/ATP IL-1B secretion, AlphaLISA, 16 h; hits give low values; in the data active = activity change below about -50%; inconclusive = mostly about -30% to -49%
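Secreted IL-1B measured by AlphaLISA bead assay after 16 h compound exposure of THP-1 cells; compounds (final up to 57.5 uM) added 1 h before LPS (250 ng/mL) and ATP (1.25 mM) stimulation; lower signal means less secretion.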
TDP1 cell CPT: qHTS for Inhibitors of human tyrosyl-DNA phosphodiesterase 1 (TDP1): qHTS in cells in presence of CPT | chicken DT40 Tdp1-/-;hTDP1 cells + 20 nM CPT, ATP luminescence, 48 h | Potency, µM (series often up to 46.2 µM), hits mostly inhibitors | hit rate 12% among 420,000; note: nearly all actives have a fitted effect of over 55% in size
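Chicken DT40 Tdp1-/- cells complemented with human TDP1, 400 cells/well, exposed to compounds plus 20 nM camptothecin for at least 48 h at 37 C; viability read as ATP content by CellTiter-Glo luminescence.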
TDP1 cell noCPT: qHTS for Inhibitors of human tyrosyl-DNA phosphodiesterase 1 (TDP1): qHTS in cells in absence of CPT; hit rate 15% among 420,000; Potency, µM (series often up to 46.2 µM), most hits filed as inhibitors; DT40 Tdp1-/- hTDP1 cells, no CPT, ATP luminescence, 48 h; AID 686978, 2013; note: nearly all actives have a fitted effect of over 55% in size
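Stably hTDP1-transfected Tdp1-null chicken DT40 cells were treated with library compounds minus camptothecin and grown for at least 48 hr at 37 °C, after which cellular ATP was quantified by luminescence.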
Hits are given with their value; [ ] = remark or other dose. Unless noted, calls come from the whole dose curve; as a rule, active = well fitted curve in the direction sought with a large enough effect; inconclusive = small, poorly fitted or top-dose-only effect, or another doubt; inactive = no such curve, though single readings can be large; an effect the other way counts as inactive or inconclusive.

Screening CCCN1Cc2cccc(C(=O)Nc3ccc(OC)cc3OC)c2C1=O returned TDP1 cell CPT inconclusive and TDP1 cell noCPT 23µM.
Screening CN(CCCNC(=O)c1ccccc1F)CCCNC(=O)c1ccccc1F returned HT1080 IDH1KD tx inactive, HT1080NT lethal inactive, IL-1B inflam inh inactive, TDP1 cell CPT inactive and TDP1 cell noCPT inactive.
For COCCNC(=O)[C@H]1N2C(=O)c3ccccc3C2SC1(C)C (some centres not stated) the results were HT1080 IDH1KD tx inactive, HT1080NT lethal inactive, IL-1B inflam inh inactive, TDP1 cell CPT inactive and TDP1 cell noCPT inconclusive.
`O=C1CCC2CN3CCc4c([nH]c5ccccc45)C3CC2C1` (configuration not stated) gave HT1080 IDH1KD tx inactive, HT1080NT lethal inactive, IL-1B inflam inh inactive, TDP1 cell CPT inconclusive and TDP1 cell noCPT 21µM.
For CCOc1ccc(CCNC(=O)c2cc(Nc3ccc(C)cc3C)nc3ccccc23)cc1OCC the results were TDP1 cell CPT 8.2µM and TDP1 cell noCPT 8.2µM.
Screening O=S(OCCN1CCCC1)C(c1ccccc1)c1ccccc1 (configuration not stated) returned HT1080 IDH1KD tx inconclusive, HT1080NT lethal inactive, IL-1B inflam inh -90, TDP1 cell CPT inconclusive and TDP1 cell noCPT inconclusive.
CC(=O)/C(N=Nc1cc2c(cc1[N+](=O)[O-])OCCO2)=C(\C)O was read as HT1080 IDH1KD tx inactive, HT1080NT lethal inactive, IL-1B inflam inh inactive, TDP1 cell CPT inconclusive and TDP1 cell noCPT 26µM.
For CCOC(=O)c1sc(N(Cc2ccccc2)C(=O)COC(=O)c2ccccc2O)nc1C the results were HT1080 IDH1KD tx inactive, HT1080NT lethal inactive, IL-1B inflam inh inactive, TDP1 cell CPT inactive and TDP1 cell noCPT inconclusive.
`O=C1Nc2ccc(S(=O)(=O)N3CCCC3)c3ccc(S(=O)(=O)N4CCCC4)c1c23` gave HT1080 IDH1KD tx inactive, HT1080NT lethal inactive[9.24 µM], IL-1B inflam inh inactive, TDP1 cell CPT 8.2µM and TDP1 cell noCPT inconclusive.
CCOC(=O)Cc1cc(-c2ccc(O)cc2)nc2ccc3ccccc3c12 was read as HT1080 IDH1KD tx inconclusive, HT1080NT lethal inconclusive, IL-1B inflam inh inactive, TDP1 cell CPT inconclusive and TDP1 cell noCPT inconclusive.
Screening COc1ccc(NC(=O)c2cccc(S(=O)(=O)N(C)c3ccccc3)c2)cn1 returned HT1080 IDH1KD tx inactive, HT1080NT lethal inactive, IL-1B inflam inh inactive, TDP1 cell CPT 16.4µM and TDP1 cell noCPT 16.4µM.
`O=C(NC[C@H](O)c1ccccc1)c1ccccc1` gave TDP1 cell CPT inactive[9.04 µM] and TDP1 cell noCPT inactive[9.04 µM].
Cc1cccc(N2C(=O)CC(Sc3nc(C)cc(C)n3)C2=O)c1 (configuration not stated) was read as HT1080 IDH1KD tx inactive, HT1080NT lethal inactive, IL-1B inflam inh inactive, TDP1 cell CPT inconclusive and TDP1 cell noCPT inconclusive.
`Cc1occc1-c1nnc(SCC(=O)O)n1-c1ccccc1` gave HT1080 IDH1KD tx inactive, HT1080NT lethal inactive, IL-1B inflam inh inactive, TDP1 cell CPT inactive and TDP1 cell noCPT inactive.
For COc1ccc(CCNC(=O)Cc2cccc(C(F)(F)F)c2)cc1OC the results were HT1080 IDH1KD tx inactive, HT1080NT lethal inactive, IL-1B inflam inh inactive, TDP1 cell CPT inactive and TDP1 cell noCPT inconclusive.
Screening CC(=O)Nc1cccc(NC(=O)c2c(-c3ccccc3)c(-c3ccccc3)nn(C)c2=O)c1 returned TDP1 cell CPT inconclusive and TDP1 cell noCPT inactive.
`CCCOc1ccc(/C=N/NC(=S)Nc2ccccc2[N+](=O)[O-])c(O)c1` gave HT1080 IDH1KD tx 14.6µM, HT1080NT lethal 9.2µM, IL-1B inflam inh inactive, TDP1 cell CPT 5.8µM and TDP1 cell noCPT 5.17µM.
CCOc1cc(CNCCc2ccc(S(N)(=O)=O)cc2)ccc1OCC(=O)NC(C)(C)C was read as HT1080 IDH1KD tx inactive, HT1080NT lethal inactive, IL-1B inflam inh inactive, TDP1 cell CPT inconclusive and TDP1 cell noCPT inconclusive.
Screening COC(=O)[C@@]1(Cc2ccccc2)[C@H]2C(=O)N(Cc3ccccc3)C(=O)[C@H]2[C@H]2CN=C(SCC(=O)c3ccccc3)N21 returned HT1080 IDH1KD tx inactive, HT1080NT lethal inactive, IL-1B inflam inh inactive, TDP1 cell CPT inconclusive and TDP1 cell noCPT 18.4µM.
COc1ccc(-c2cc(C)no2)cc1S(=O)(=O)N1CCOc2ccccc21 was read as HT1080 IDH1KD tx inactive, HT1080NT lethal inactive, IL-1B inflam inh inactive, TDP1 cell CPT inconclusive and TDP1 cell noCPT 18µM.
Screening COC(=O)c1cc2oc3ccccc3c2n1Cc1c(F)cccc1Cl returned TDP1 cell CPT inactive and TDP1 cell noCPT inactive.
`Cc1ccc(NS(=O)(=O)c2ccc(C(=O)NCc3cccnc3)cc2)cc1` gave HT1080 IDH1KD tx inactive, HT1080NT lethal inactive, IL-1B inflam inh inactive, TDP1 cell CPT inconclusive and TDP1 cell noCPT 15µM.
`Cc1ccc(NC(=O)CCC(=O)NNC(=O)Nc2cccc(Cl)c2)c(C)c1` gave HT1080 IDH1KD tx inactive, HT1080NT lethal inactive, IL-1B inflam inh inactive, TDP1 cell CPT inactive and TDP1 cell noCPT inactive.
Screening CCN1CCN(c2cc(C)c3cc(NC(=O)c4cccc(Cl)c4)ccc3n2)CC1 returned TDP1 cell CPT 15µM and TDP1 cell noCPT 6.5µM.
`O=c1ccc2cc(S(=O)(=O)N3CCN(c4ccccc4F)CC3)ccc2o1` gave HT1080 IDH1KD tx inactive, HT1080NT lethal inactive, IL-1B inflam inh inactive, TDP1 cell CPT inactive and TDP1 cell noCPT inactive.
`COC(=O)c1ccccc1OCCOCCOc1cccc2ccc(C)nc12` gave HT1080 IDH1KD tx inactive, HT1080NT lethal inconclusive, IL-1B inflam inh inactive, TDP1 cell CPT inconclusive and TDP1 cell noCPT 23µM.
Screening O=C(NCCN1CCCCC1)c1ccc(Oc2cc(Cl)cc(Cl)c2)o1 returned HT1080 IDH1KD tx 26µM, HT1080NT lethal inconclusive, TDP1 cell CPT inconclusive and TDP1 cell noCPT inconclusive.
Screening CCOC(=O)c1ccc2nc(NC(=O)c3ccco3)sc2c1 returned HT1080 IDH1KD tx inconclusive, HT1080NT lethal inactive, IL-1B inflam inh inactive, TDP1 cell CPT inconclusive and TDP1 cell noCPT inconclusive.
`NC(=O)c1cccc(-c2ccnc3c2CC(C(=O)NCc2ccccc2)O3)c1` (configuration not stated) gave HT1080 IDH1KD tx inconclusive, HT1080NT lethal inconclusive, IL-1B inflam inh inactive, TDP1 cell CPT 0.581µM and TDP1 cell noCPT 1.3µM.
`Cc1[nH]nc(SCC(=O)NC2CCCC2)c1[N+](=O)[O-]` gave HT1080 IDH1KD tx inactive, HT1080NT lethal inactive, IL-1B inflam inh inactive, TDP1 cell CPT inactive and TDP1 cell noCPT inactive.
For Cc1ncc(CN=Cc2ccc(Cl)cc2)c(N)n1 the results were HT1080 IDH1KD tx inactive, HT1080NT lethal inactive, IL-1B inflam inh inactive, TDP1 cell CPT inactive and TDP1 cell noCPT inactive.
`Cc1ccc(S(=O)(=O)n2nc(-c3ccco3)nc2NCc2ccc(N(C)C)cc2)cc1` gave TDP1 cell CPT inconclusive and TDP1 cell noCPT 23.1µM.

Screens deposited in PubChem by National Center for Advancing Translational Sciences (NCATS).
